Source: PubChem
Shown are actives, neighbours in structure and some others; about 6% of the full set was active somewhere.
D1 potentiator = human D1 dopamine receptor positive modulation; 360,000 compounds, 0.036% hits; HEK293 TREx D1 cells, calcium flux, dopamine EC20 potentiation; potentiation, % at 10 µM; in the data active means potentiation above about 30%
Target sequence (P21728 whole entry, looked up): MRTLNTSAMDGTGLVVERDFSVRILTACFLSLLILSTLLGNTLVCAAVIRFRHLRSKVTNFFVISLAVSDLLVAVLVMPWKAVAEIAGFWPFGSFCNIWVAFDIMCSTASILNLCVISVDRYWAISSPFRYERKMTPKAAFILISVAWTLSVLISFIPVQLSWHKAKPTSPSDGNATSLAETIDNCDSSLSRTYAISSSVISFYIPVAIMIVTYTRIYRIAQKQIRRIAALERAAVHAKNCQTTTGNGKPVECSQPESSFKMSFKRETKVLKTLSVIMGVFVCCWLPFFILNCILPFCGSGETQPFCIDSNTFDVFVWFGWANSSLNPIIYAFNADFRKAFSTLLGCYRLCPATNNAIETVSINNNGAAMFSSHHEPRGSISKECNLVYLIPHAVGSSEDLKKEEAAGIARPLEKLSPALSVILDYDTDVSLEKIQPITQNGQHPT
D1 antag = human D1 dopamine receptor antagonism | P21728 | HEK293 TREx D1 cells, calcium flux, dopamine EC80; active compounds read low | activity change, negative = inhibition, % at 10 µM | 360,000 compounds, 3.2% hits; in the data active means activity change below about -30%
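Kinetic fluorescence of a calcium dye serves as the read-out. D1-expressing Hek293 Trex cells, induced overnight at 30 C, are exposed to compound for 180 s before an EC80 dopamine addition, then read 180 s further.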
D1 agonist = activates the human D1 dopamine receptor. P21728. HEK293 T-REx D1 cells, calcium flux, agonist mode. activation, % at 2 µM. 360,000 compounds, 1% hits. AID 504660; in the data active means activation above about 30%
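Agonism was scored from calcium flux recorded over 180 s (1 read/s) after pintool compound addition, following a 10-cycle baseline. Cells were inducible force-coupled HEK293 TREx D1, plated overnight at 30 C and loaded with no-wash calcium dye.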
D3 antag = antagonists of human D3 dopamine receptor; P35462; D3R cells, DiscoveRx beta-arrestin luminescence, antagonist mode; active compounds read low; max response, negative = inhibition, %; 360,000 compounds, 2.5% hits; AID 652054; in the data active means max response below about -50%; inconclusive means no clear call, values can overlap the other calls
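Cells expressing the human receptor were seeded at 1500 cells/well, incubated overnight at 37 degrees C in 5% CO2, then exposed to library compounds with dopamine controls for 90 minutes at 37 degrees C before luminescent detection.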
DRD3 agonist = D3 dopamine receptor (human) agonism. P35462. D3R DiscoveRx beta-arrestin cells, luminescence, 90 min. max activation, %. 410,000 compounds, 0.58% hits. AID 652048; in the data active means max activation above about 30%
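Agonist-mode cell screen: cells plated at 1500/well and incubated overnight at 37 °C, then exposed to library compounds for 90 min at 37 °C. Detection reagent was added for 30–60 min at room temperature, and luminescence was read.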
Each line names hits and unclear results; the compound was inactive in the other large screens.

COc1cccc(NC(=O)C(OC(=O)/C=C/c2ccc3c(c2)OCO3)c2ccccc2)c1 (stereo unspecified)	D3 antag -55.3
O=C(NC(Nc1nc2ccc([N+](=O)[O-])cc2s1)(C(F)(F)F)C(F)(F)F)c1ccccc1Cl	D1 antag -36.0
CC(C)C[C@H](CO)N(Cc1ccccc1)S(=O)(=O)N(Cc1ccccc1)[C@@H](CO)CC(C)C	DRD3 agonist 59 (no result: D1 potentiator, D1 antag, D1 agonist)
CC(=O)c1ccc(NC(=O)N2CCN(c3cccc(Cl)c3)CC2)cc1	D1 antag -51
Cn1cc(/C=C/c2cc[n+](C)cc2)c2cc(F)ccc21	D1 agonist 83.4
COc1cccc(NC(=O)CN(c2ccc([N+](=O)[O-])cc2)S(=O)(=O)c2ccccc2)c1	none
CCC(=O)N1CCc2cc(Br)cc(S(=O)(=O)N3CCN(c4cccc(Cl)c4)CC3)c21	none (no result: D3 antag)
NNC(=O)c1cc2sccc2s1	D1 antag -36, D3 antag inconclusive
COCCn1c(C)cc(C(=O)COC(=O)c2ccc(Br)o2)c1C	D3 antag -82
Cc1csc(SCCn2c(N3CCN(c4ccccc4)CC3)nc3c2c(=O)[nH]c(=O)n3C)n1	D1 antag -63.7
CCCCC(=O)Nc1nnc(S(=O)(=O)N(CC)c2ccccc2)s1	none
O=S(=O)(NCC(c1ccco1)N1CCCCC1)c1ccccc1C(F)(F)F (stereo unspecified)	D1 antag -41.9
O=C(O)c1ccccc1C(=O)O	none (no result: D1 antag)
Cc1cc(NC(=O)N2CCC(CN3CCCCCC3)CC2)ccc1Br	none (no result: D3 antag)
Cc1cc(OCC(=O)NC(C)C)cc(C)c1Cl	D1 antag -31
Cn1c(CCN2CCN(c3ccccn3)CC2)nc2cc(NS(=O)(=O)c3ccc(Cl)cc3)ccc21	D3 antag -69.5
CCC(C)(C)C1CCc2[nH]nc(C(=O)NCc3ccc(Cl)cc3)c2C1 (stereo unspecified)	D3 antag -75
Cn1c(=O)[nH]c(=O)c2c1nc(SCCN1CCOCC1)n2Cc1ccccc1	D3 antag -69.9
CCCCn1c(N)c(N(CC(C)C)C(=O)CCNC(=O)c2ccc(Br)cc2)c(=O)[nH]c1=O	none
CN(c1ccccc1)S(=O)(=O)c1cccc(C(=O)NNC(=O)c2ccccc2)c1	none
COc1ccc(C2c3c(n(C)c4ccccc34)C(=O)N2CC(=O)Nc2ccc(Cl)cc2)cc1 (stereo unspecified)	none (no result: D3 antag)
CC(C)(C)c1nnc(N/N=C/c2ccccc2O)n(N)c1=O	DRD3 agonist 33
CCc1ccc(CN2CCCC(C(=O)Nc3ccc(-c4cscn4)cc3)C2)o1 (stereo unspecified)	none
CC1=C(C(=O)Nc2ccc(C)cc2C)C(CC(C)C)n2nc(SCc3ccccc3C)nc2N1 (stereo unspecified)	D1 antag -36 (no result: D3 antag)
N#Cc1c2ccc(O)cc2n2ccccc12	D1 agonist 58, DRD3 agonist 43
OCCN1CCN(CCSc2ccccc2)CC1	D3 antag -61
CN(Cc1ccccc1)C(=O)Nc1ccc(Cl)cc1	none (no result: D1 potentiator, D1 antag, D1 agonist)
Cc1nn(CC(=O)NCCc2ccc(Cl)cc2Cl)c(C)c1[N+](=O)[O-]	D1 agonist 34
CC(=O)c1ccc(NC(=O)Nc2ccc([N+](=O)[O-])cc2)cc1	D1 antag -36
COC(=O)c1ccccc1NC(=O)CCCn1c(C)c2cnn(-c3ccccc3)c(=O)c2c1C	none (no result: D3 antag)
Cc1ccc(-c2nn(-c3cccc(F)c3)cc2CN2CCN(c3ccccn3)CC2)o1	D3 antag -70
N#Cc1c(N)n(CCc2ccc(F)cc2)c2nc3ccccc3nc12	none
Cc1ccc(S(=O)(=O)N2CCCCC2)cc1NC(=O)Cn1cnnn1	none
CCOc1ccc(NC(=O)c2oc3ccccc3c2NC(=O)C2CCCCC2)cc1	none (no result: D3 antag)
Cc1cc(OCC(=O)NC2CCCCC2)ccc1Cl	none
COc1cccc(CNC(=O)C2Cc3cc(S(=O)(=O)N4CCCCCC4)ccc3N2C(C)=O)c1 (stereo unspecified)	none (no result: D3 antag)
CCc1c(C)nc2[nH]ncn2c1=O	none (no result: D1 potentiator, D1 antag, D1 agonist)
COC(=O)c1c(NC(=O)C(C)C)sc2c1C(C(=O)OC)CC2 (stereo unspecified)	D3 antag inconclusive
CCOc1ccccc1Nc1sc(C(=O)c2ccc(Cl)cc2)c(N)c1C(=O)NCCc1ccccc1	none (no result: D3 antag)
COc1ccc(-n2c(=O)c3ccccc3n(CC(=O)NCCc3ccc(OC)c(OC)c3)c2=O)cc1	none (no result: D3 antag)
CCc1ccc(Nc2nc(-c3cc4cccc(OC)c4oc3=O)c(CC)s2)cc1	DRD3 agonist 50 (no result: D3 antag)
COc1ccc(N=c2ssnc2Cl)cc1	D3 antag -55
COc1ccccc1CN1CCN(C(CC(C)C)c2nnnn2Cc2cccs2)CC1 (stereo unspecified)	D3 antag -62.8
COc1ccc(-c2cn3nc(SCC(=O)Nc4cc(C)cc(C)c4)ccc3n2)cc1	none (no result: D3 antag)
CC(=O)N1CCN(c2ccc(Nc3ncnc4c3oc3ccccc34)cc2)CC1	D3 antag -63.9
CC(=O)N1CCCc2cc(S(=O)(=O)N3CCN(C4CCCCC4)CC3)ccc21	D3 antag -55.7
CCN(CCO)Cc1cn[nH]c1-c1ccc(C)c(C)c1	D3 antag -66
Cc1oc(-c2ccc(C(=O)NCc3ccccc3F)cc2)nc1COc1ccccc1	D1 antag -54.4, DRD3 agonist 33.9 (no result: D3 antag)
O=C(Nc1ccc(Cl)cn1)c1cccc(S(=O)(=O)N2CCCCCC2)c1	none (no result: D1 potentiator, D1 antag, D1 agonist)
COc1ccc(CCN(C)CCCN2CCc3cc(OC)c(OC)cc3CC2=O)cc1OC	none (no result: D1 potentiator, D1 antag, D1 agonist, D3 antag)
CC(=O)N1CCN(C(=O)c2cc3c(s2)CCCC3)CC1	none (no result: D1 potentiator, D1 antag, D1 agonist)
CCOC(=O)c1ccc(NC(=O)c2c(NCc3sccc3C)sc3c2CCCCC3)cc1	none (no result: D3 antag)
Cc1oc(-c2cccc(Br)c2)nc1CN1CCC(C(=O)NCc2ccccc2)CC1	none (no result: D3 antag)
O=c1c(O)c(-c2cccs2)oc2ccc(Cl)cc12	D1 agonist 385
CCOc1ccc(/C(O)=C2\C(=O)C(=O)N(CCN(C)C)C2c2cc(OC)ccc2OC)cc1Cl (stereo unspecified)	none (no result: D1 potentiator, D1 antag, D1 agonist)
COc1ccc2[nH]cc(CCNC(=O)Cc3ccc(Br)cc3)c2c1	none
CC(NC(=O)Nc1ccc([N+](=O)[O-])cc1)C(c1ccccc1)N1CCOCC1 (stereo unspecified)	D1 agonist 173
CC1CCN(C2=NC(=O)/C(=C/c3ccccc3F)S2)CC1	none
CC(=O)c1ccc(NC(=S)N(CCCN(C)C)Cc2ccccc2)cc1	none
COc1cc(C=Nc2cccc(C)c2)c(O)c([N+](=O)[O-])c1	D3 antag -92
COc1ccc(OCCCC(=O)Nc2cccc(C(C)=O)c2)cc1	D1 antag -47
CC(=O)NC(CC(=O)Nc1ccc(S(=O)(=O)N2CCCC2)cc1)c1ccccc1 (stereo unspecified)	D3 antag inconclusive
O=C(N/N=C/c1sc(=O)n(Cc2ccc(Br)cc2)c1Cl)c1ccco1	D1 antag -49
COc1ccc(-n2c(SCC(=O)Nc3cccc(C)c3C)nc3c([nH]c4ccccc43)c2=O)cc1	none (no result: D3 antag)
Cc1ccc(-c2cc(-c3ccccc3)c(C#N)c(Br)n2)cc1	none
O=C(O)c1ccc(S(=O)(=O)c2ccc3c(c2)C(=O)N(NC(=O)c2ccccc2)C3=O)cc1	none
